CYP2C9 act: human CYP2C9 activators, primary screen, biochemical, luminescence; recombinant CYP2C9, luciferin-H conversion; active compounds read high; factor 1 = untreated enzyme, 0 = blocked; activation factor at 5 µM; hit rate 1.4% among 96,000; AID 1024, 2008;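 active = activation factor of 2 or more for CYP2C9 at a 5 µM dose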
Target sequence (P11712 whole entry, looked up): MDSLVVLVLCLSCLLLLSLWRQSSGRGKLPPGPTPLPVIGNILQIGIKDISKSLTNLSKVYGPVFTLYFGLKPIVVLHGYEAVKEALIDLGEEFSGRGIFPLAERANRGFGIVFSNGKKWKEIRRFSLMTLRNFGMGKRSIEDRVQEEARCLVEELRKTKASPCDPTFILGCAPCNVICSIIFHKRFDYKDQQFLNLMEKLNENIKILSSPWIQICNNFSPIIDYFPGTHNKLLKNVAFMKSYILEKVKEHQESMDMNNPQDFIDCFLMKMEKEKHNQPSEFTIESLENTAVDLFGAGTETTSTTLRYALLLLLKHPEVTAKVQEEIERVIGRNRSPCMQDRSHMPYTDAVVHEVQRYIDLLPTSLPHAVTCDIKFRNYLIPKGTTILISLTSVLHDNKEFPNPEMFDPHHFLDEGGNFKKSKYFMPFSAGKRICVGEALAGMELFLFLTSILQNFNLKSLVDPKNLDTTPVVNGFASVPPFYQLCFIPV
CYP2C9 inhib: blockers of cytochrome P450 2C9 activity – biochemical, luminescence, ADME assay, primary screen | P11712 | CYP2C9 Supersomes, luciferin-H conversion | inhibition, % at 5 µM | hit rate 20% among 96,000 | AID 777, 2007;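 active = blocking of liver enzyme CYP2C9 beyond about 50% at 5 µM, limit read from the data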
F-actin modifier: modifiers of F-actin cytoskeleton organization, primary screen, imaging, HUVEC, phalloidin staining, high-content imaging | HUVEC TNFa F-actin phalloidin imaging | inhibition, % at 2 µM | hit rate 0.18% among 91,000 | AID 836, 2007;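 active = inhibition above the batch mean plus 3 SD and confirmed as a hit by visual image inspection, cut at about 30% in these data, passing the limit was not always enough; inconclusive = above the inhibition threshold but rejected on visual inspection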
CYP2C19 activ: human CYP2C19 activators, primary screen, biochemical, luminescence; activation factor at 5 µM; recombinant CYP2C19, luciferin-H EGE luminescence; active compounds read high; 0 = fully inhibited enzyme, 1 = untreated enzyme; 96,000 tested, under 10 active;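 active = activation factor of at least 2 at 5 µM in the primary screen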
E-sel TNF inh: E-selectin induction blockers in HUVEC – imaging, immunofluorescence, high content, primary screen. hit rate 0.71% among 120,000. inhibition, % at 2 µM. HUVEC TNFa-induced E-selectin immunofluorescence. AID 1246, 2008;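 active = inhibition above the batch mean plus 3 SD, and confirmed as a hit on visual image review, cut at about 43% in these data; inconclusive = passes the inhibition cutoff but fails visual image review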
CYP2C19 inhib: blockers of cytochrome P450 2C19 activity – biochemical, luminescence, ADME assay, primary screen; P33261; CYP2C19 Supersomes, luciferin-H EGE luminescence, 30 min; inhibition, % at 5 µM; hit rate 21% among 96,000; AID 778, 2007;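 active = CYP2C19 inhibition above a set limit at 5 µM in the primary screen, cut at about 50% in these data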
Large screens that a line does not name were inactive. A selection: hits, their analogues and other compounds. The true share with any hit is near 22%.

c1ccc(-n2nnnc2-c2cnc(-c3cccnc3)nc2-c2cccs2)cc1	none (no result: CYP2C9 act, CYP2C9 inhib, CYP2C19 activ, CYP2C19 inhib)
CCSCCOC(=O)C1=C(C)NC2=C(C(=O)CCC2)C1c1coc2ccccc2c1=O (stereo not drawn)	CYP2C9 inhib 52.0 (no result: E-sel TNF inh)
O=C1CC(Sc2nnc(-c3ccccc3O)o2)C(=O)N1c1ccccc1 (stereo not drawn)	E-sel TNF inh 70 (no result: F-actin modifier)
COc1ccc(NC(=O)Cn2nc(C(F)(F)F)c3c2CCCC3)c(OC)c1	CYP2C19 inhib 74.6
CCCCn1nnnc1SCC(=O)c1ccc(C)c(C)c1	CYP2C19 inhib 89.8
O=C(CSc1nc(-c2ccccc2)cc(C(F)(F)F)n1)N1CCOCC1	none (no result: F-actin modifier)
Cc1ccc2nsnc2c1NC(=O)c1ccc2c(c1)OCCO2	none (no result: F-actin modifier)
Cc1cc(NC(=O)c2c(F)cccc2F)n(-c2nc3ccccc3[nH]2)n1	CYP2C9 inhib 51.5 (no result: E-sel TNF inh)
Cc1ccc(SC(C)c2nc(-c3cccnc3)no2)cc1 (stereo not drawn)	CYP2C9 inhib 82.0, CYP2C19 inhib 67.2
CCCCOc1ccc(Br)cc1CSC(=N)N	none (no result: CYP2C9 act, CYP2C9 inhib, F-actin modifier, CYP2C19 activ, CYP2C19 inhib)
O=C(COc1ccccc1)N1CCN(C(=O)c2cccc(F)c2)CC1	none (no result: F-actin modifier)
O=S1(=O)C=C(SCc2cccc(Cl)c2)Nc2ccccc21	CYP2C9 inhib 74, CYP2C19 inhib 86 (no result: E-sel TNF inh)
COc1ccc(F)cc1S(=O)(=O)NC1CCCC1	CYP2C19 inhib 80.1
COc1ccc(-c2nnc(SCc3ccccn3)n2C)cc1	none (no result: CYP2C9 act, CYP2C9 inhib, CYP2C19 activ, CYP2C19 inhib)
Clc1cccc(CSc2ncn(-c3ccccc3)n2)c1	none (no result: CYP2C9 act, CYP2C9 inhib, CYP2C19 activ, CYP2C19 inhib)
CCC(=O)NC(=S)Nc1ccccc1C(=O)OC	none (no result: CYP2C9 act, CYP2C9 inhib, F-actin modifier, CYP2C19 activ, CYP2C19 inhib)
CCC(=O)N1CCN(c2ccc(NC(=O)c3ccco3)cc2)CC1	none
Clc1ccc(-c2noc(CN3CCCC3)n2)cc1	CYP2C19 inhib 55 (no result: F-actin modifier)
c1cn(C23CC4CC(CC(C4)C2)C3)cn1	CYP2C9 inhib 95.9, CYP2C19 inhib 87.0
Nc1c(S(=O)(=O)c2ccccc2)c2nc3ccccc3nc2n1/N=C/c1ccco1	none
COc1ccccc1NC(=O)N1CCN(c2cccc(C(F)(F)F)c2)CC1	CYP2C9 act 2.1, CYP2C19 inhib 85
C/C(N)=C(/C#N)C(=O)CSc1nnc(SCc2ccc(Cl)cc2)s1	CYP2C9 inhib 70.6 (no result: E-sel TNF inh)
COc1ccc(-c2csc(NC(=O)CN3C(=O)CCC3=O)n2)cc1OC	none (no result: CYP2C9 act, CYP2C9 inhib, F-actin modifier, CYP2C19 activ, CYP2C19 inhib)
COC(=O)/C=C/c1sc2nc(C)cc(C)c2c1N=CN(C)C	none (no result: CYP2C9 act, CYP2C9 inhib, F-actin modifier, CYP2C19 activ, CYP2C19 inhib)
Cc1cc(C)c2c(N)c(C(=O)N3CCCCCC3)sc2n1	CYP2C19 inhib 51.0 (no result: E-sel TNF inh)
O=C(CCN1C(=O)c2ccccc2S1(=O)=O)NCc1ccco1	none (no result: E-sel TNF inh)
CCOc1ccc(OCC)c(NC(=O)C2CCCN(c3ncccn3)C2)c1 (stereo not drawn)	CYP2C19 inhib 60
c1nc2nc3c(c(N4CCOCC4)n2n1)CCCC3	none (no result: E-sel TNF inh)
COc1ccc(S(=O)(=O)Cc2ccc(C(=O)N3CCN(c4ccc(Cl)cc4)CC3)o2)cc1	CYP2C9 inhib 82.4
O=C(N/N=C/c1cccs1)C1COc2ccccc2O1 (stereo not drawn)	CYP2C19 inhib 82
COc1ccc(Cc2nc3c4c(ncn3n2)Oc2ccc3ccccc3c2C4c2ccc(OC)c(OC)c2)cc1 (stereo not drawn)	none (no result: CYP2C9 act, CYP2C9 inhib, F-actin modifier, CYP2C19 activ, CYP2C19 inhib)
CCOC(=O)c1cnn(-c2nc3c(C)cccc3s2)c1C	F-actin modifier 35.5
O=C(CN1C(=O)c2cccc3cccc1c23)NCc1ccccn1	CYP2C9 act 2.8
CN(C(=O)c1ccccc1C(=O)OCC(=O)NCc1cccs1)C1CCCCC1	none (no result: CYP2C9 act, CYP2C9 inhib, F-actin modifier, CYP2C19 activ, CYP2C19 inhib)
COc1ccc(CN2CNc3c(c(=O)n(C)c(=O)n3C)C2)cc1	none (no result: CYP2C9 act, CYP2C9 inhib, F-actin modifier, CYP2C19 activ, CYP2C19 inhib)
COc1ccc2c(c1)c(=O)oc1cc(OCC(=O)N3CCCC(C)C3)ccc12 (stereo not drawn)	CYP2C19 inhib 99
O=C(NCc1ccco1)c1cc2nc(C3CC3)cc(C(F)(F)F)n2n1	none
O=C(C1CCC(CNc2nc(=S)[nH]c3ccccc23)CC1)N1CCN(c2ccc(F)cc2)CC1 (stereo not drawn)	none (no result: CYP2C9 act, CYP2C9 inhib, F-actin modifier, CYP2C19 activ, CYP2C19 inhib)
Cc1ccc(NC(=O)Cn2nc(C(F)(F)F)c3c2CCC3)cc1	CYP2C19 inhib 50.3
COc1ccccc1OC(=O)c1cc(Cl)nc2ccccc12	CYP2C9 inhib 75
CN(CCC(=O)Nc1ccc(Br)cc1)Cc1ccccc1	none
O=C1C(Cl)=C(N2CCCCC2)C(=O)N1c1ccccc1	none
CN(C)c1ccc(-c2nnn(CC(=O)Nc3ccccc3N3CCOCC3)n2)cc1	CYP2C9 inhib 90 (no result: F-actin modifier)
c1ccc2c(c1)NC1(CCCCC1)n1c-2nc2ccccc21	none
COC(=O)CNC(=O)CSc1nc(N)cc(=O)[nH]1	none
O=C(CN1C(=O)c2cccc3cccc1c23)NCC1CCCO1 (stereo not drawn)	CYP2C9 act 3.5
Cc1ccc(-n2c(C)nc3c(cnn3-c3ccc(C)c(C)c3)c2=O)cc1C	none
CCN(c1ccc(NC(=O)COC(=O)c2cc3ccccc3oc2=O)cc1)C(C)C	none (no result: CYP2C9 act, CYP2C9 inhib, F-actin modifier, CYP2C19 activ, CYP2C19 inhib)
C[C@H](NC(=O)c1ccco1)C(=O)Nc1cccc([N+](=O)[O-])c1	none (no result: CYP2C9 act, CYP2C9 inhib, F-actin modifier, CYP2C19 activ, CYP2C19 inhib)
N/C(Cc1ccc(Cl)cc1)=N\OC(=O)c1ccccc1	CYP2C9 inhib 63.4, CYP2C19 inhib 66.1
CCOC(=O)Cn1nnc(-c2ccc(S(C)(=O)=O)cc2)n1	none
Cc1ccc(NC(=O)COC(=O)c2ccn(C)n2)cc1	CYP2C19 inhib 79.0
CCCSc1nnc2n(Cc3ccccc3)c(=O)c3c4c(sc3n12)CCC4	none (no result: F-actin modifier, E-sel TNF inh)
COc1cccc(/C=N/NC(=O)c2c(-c3ccccc3)noc2C)c1	CYP2C9 inhib 67, E-sel TNF inh 54, CYP2C19 inhib 50
CCCCNC(=S)N(C)/N=C/c1ccccc1C(=O)O	none
Cc1cccc(OCC(=O)NCc2cc(C)nc3ccccc23)c1	none (no result: CYP2C9 act, CYP2C9 inhib, F-actin modifier, CYP2C19 activ, CYP2C19 inhib)
CC(C)OC(=O)CSc1nc2ncc(Cl)cc2[nH]1	none
Nc1nc(SCc2ccccc2Cl)ns1	none (no result: CYP2C9 act, CYP2C9 inhib, CYP2C19 activ, CYP2C19 inhib)
COc1ccccc1-n1c(SCC(=O)NC(C)(C)C)nc(O)c(Cc2ccccc2)c1=O	none

Screening results: PubChem BioAssay, several laboratories
